# PMC7862700, “An all-to-all approach to the identification of sequence-specific readers for epigenetic DNA modifications on cytosine”
# Key:
# Experiment in all cases: DAPPL (digital affinity profiling via proximity ligation, sequencing); 10 mM Tris-HCl pH 7.5, 50 mM NaCl, 1 mM DTT, 4% glycerol, room temperature, 30 min; GST-TFs on glutathione beads, 16-mer random dsDNA library, 0.1% formaldehyde crosslink after washing; high values mean tight binding
# [1] = biological target: T1, FLI1 (Homo sapiens, UniProt Q01543 1-452); conditions: protein: recombinant; tags: N-terminal GST; dsDNA, one strand shown
# T1 sequence: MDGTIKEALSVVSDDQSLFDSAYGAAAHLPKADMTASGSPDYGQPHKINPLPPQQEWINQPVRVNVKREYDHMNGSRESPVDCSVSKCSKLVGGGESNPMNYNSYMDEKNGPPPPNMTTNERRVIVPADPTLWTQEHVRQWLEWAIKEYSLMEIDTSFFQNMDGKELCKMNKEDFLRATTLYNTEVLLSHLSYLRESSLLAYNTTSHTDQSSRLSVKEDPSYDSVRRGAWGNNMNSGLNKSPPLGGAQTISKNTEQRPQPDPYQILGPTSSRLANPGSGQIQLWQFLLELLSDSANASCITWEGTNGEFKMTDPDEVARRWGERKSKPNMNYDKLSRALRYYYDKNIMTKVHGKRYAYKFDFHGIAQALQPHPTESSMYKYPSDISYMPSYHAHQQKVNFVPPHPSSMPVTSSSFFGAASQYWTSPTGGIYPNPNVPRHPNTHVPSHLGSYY
# Procedure, shortened: (§1)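 Sequencing on an Illumina NextSeq500 followed washing, crosslinking with 0.1% formaldehyde, proximity ligation (BsaI/T4 ligase, 1 h, 37 °C) and PCR amplification of pools that had been incubated for 30 min at room temperature with 200 nmole of a random double-stranded 16-mer DNA library in Tris/NaCl/DTT/glycerol buffer. Each pool held DNA-barcoded human transcription factors, expressed in yeast as GST fusions and captured on glutathione beads, plus a tag-only sample. Binding signal is a hexamer's read frequency for a factor divided by its frequency in the tag-only sample.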
# [2] = biological target: T2, ELK1 (Homo sapiens, UniProt P19419 1-428); conditions: protein: recombinant; tags: N-terminal GST; dsDNA, one strand shown
# T2 sequence: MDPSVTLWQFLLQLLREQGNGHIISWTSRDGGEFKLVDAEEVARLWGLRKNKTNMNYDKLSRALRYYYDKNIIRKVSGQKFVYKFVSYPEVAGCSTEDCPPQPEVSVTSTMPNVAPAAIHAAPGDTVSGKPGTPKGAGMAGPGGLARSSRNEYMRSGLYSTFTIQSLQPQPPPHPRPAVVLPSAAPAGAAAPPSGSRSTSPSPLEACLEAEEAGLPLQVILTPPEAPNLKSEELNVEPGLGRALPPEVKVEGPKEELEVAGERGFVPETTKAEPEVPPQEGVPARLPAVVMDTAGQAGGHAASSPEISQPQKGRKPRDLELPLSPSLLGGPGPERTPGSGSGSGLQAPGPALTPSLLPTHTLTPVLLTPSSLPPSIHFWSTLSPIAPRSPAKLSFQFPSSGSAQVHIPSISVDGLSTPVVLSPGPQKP
# Procedure, shortened: as §1
# [3] = biological target: T3, GABPA (Homo sapiens, UniProt Q06546 1-454); conditions: protein: recombinant; tags: N-terminal GST; dsDNA, one strand shown
# T3 sequence: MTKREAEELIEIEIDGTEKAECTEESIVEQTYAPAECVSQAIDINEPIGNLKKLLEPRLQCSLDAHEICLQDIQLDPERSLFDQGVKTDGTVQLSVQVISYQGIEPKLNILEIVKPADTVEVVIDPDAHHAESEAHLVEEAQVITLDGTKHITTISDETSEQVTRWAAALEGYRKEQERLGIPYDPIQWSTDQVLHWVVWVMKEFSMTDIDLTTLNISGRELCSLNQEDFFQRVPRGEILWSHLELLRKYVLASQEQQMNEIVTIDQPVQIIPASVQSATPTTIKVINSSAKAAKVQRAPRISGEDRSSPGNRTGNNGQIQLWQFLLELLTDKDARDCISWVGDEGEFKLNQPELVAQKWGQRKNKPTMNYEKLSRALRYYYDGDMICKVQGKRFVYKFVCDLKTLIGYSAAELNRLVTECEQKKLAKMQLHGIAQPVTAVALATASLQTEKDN
# Procedure, shortened: as §1
# [4] = biological target: T4, ERG (Homo sapiens, UniProt P11308 1-479); conditions: protein: recombinant; tags: N-terminal GST; dsDNA, one strand shown
# T4 sequence: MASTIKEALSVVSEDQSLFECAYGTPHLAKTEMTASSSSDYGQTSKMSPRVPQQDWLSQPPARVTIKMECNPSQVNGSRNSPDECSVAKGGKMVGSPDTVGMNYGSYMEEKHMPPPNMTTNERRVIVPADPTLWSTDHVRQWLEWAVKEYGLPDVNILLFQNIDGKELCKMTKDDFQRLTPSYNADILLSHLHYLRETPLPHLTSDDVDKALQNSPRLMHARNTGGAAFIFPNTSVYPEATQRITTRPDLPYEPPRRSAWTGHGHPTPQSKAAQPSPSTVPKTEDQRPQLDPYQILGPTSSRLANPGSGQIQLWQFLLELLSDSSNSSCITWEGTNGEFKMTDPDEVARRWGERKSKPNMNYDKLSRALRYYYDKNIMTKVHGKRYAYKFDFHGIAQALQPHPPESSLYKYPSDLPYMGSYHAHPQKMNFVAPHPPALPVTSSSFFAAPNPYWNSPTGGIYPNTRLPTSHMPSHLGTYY
# Procedure, shortened: as §1
# [5] = biological target: ELF1 (Homo sapiens, UniProt P32519 1-619); conditions: protein: recombinant; tags: N-terminal GST; dsDNA, one strand shown
# ELF1, sequence (P32519 whole entry): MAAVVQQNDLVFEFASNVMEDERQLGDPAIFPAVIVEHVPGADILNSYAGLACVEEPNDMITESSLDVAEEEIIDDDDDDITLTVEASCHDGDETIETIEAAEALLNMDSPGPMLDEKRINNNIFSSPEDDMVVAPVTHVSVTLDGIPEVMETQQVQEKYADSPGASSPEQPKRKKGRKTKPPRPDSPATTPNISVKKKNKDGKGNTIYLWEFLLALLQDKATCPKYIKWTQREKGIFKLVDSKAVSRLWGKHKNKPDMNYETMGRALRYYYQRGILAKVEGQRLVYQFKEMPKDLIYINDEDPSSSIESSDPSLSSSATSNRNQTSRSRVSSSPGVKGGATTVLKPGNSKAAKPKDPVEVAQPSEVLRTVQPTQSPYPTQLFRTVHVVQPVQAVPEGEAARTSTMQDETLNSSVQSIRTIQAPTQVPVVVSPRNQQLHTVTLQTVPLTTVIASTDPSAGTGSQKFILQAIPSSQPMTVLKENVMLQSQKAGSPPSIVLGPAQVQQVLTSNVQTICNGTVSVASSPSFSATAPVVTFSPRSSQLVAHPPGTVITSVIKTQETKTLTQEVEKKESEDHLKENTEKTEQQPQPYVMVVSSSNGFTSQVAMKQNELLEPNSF
# Procedure, shortened: as §1
# [6] = biological target: T5, EHF (Homo sapiens, UniProt Q9NZC4 1-300); conditions: protein: recombinant; tags: N-terminal GST; dsDNA, one strand shown
# T5 sequence: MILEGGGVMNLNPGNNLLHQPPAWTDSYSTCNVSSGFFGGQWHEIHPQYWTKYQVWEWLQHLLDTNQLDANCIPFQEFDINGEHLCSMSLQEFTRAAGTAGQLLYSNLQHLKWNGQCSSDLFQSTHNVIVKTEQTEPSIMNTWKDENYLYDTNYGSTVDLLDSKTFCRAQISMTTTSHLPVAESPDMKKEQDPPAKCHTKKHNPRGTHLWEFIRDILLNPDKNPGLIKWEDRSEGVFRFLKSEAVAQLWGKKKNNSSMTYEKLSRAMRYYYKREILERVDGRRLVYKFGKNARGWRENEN
# Procedure, shortened: as §1
# [7] = biological target: SPI1 (Homo sapiens, UniProt P17947 1-270); conditions: protein: recombinant; tags: N-terminal GST; dsDNA, one strand shown
# Procedure, shortened: as §1
# [8] = biological target: SPIB (Homo sapiens, UniProt Q01892 1-262); conditions: protein: recombinant; tags: N-terminal GST; dsDNA, one strand shown
# SPIB, sequence (Q01892 whole entry): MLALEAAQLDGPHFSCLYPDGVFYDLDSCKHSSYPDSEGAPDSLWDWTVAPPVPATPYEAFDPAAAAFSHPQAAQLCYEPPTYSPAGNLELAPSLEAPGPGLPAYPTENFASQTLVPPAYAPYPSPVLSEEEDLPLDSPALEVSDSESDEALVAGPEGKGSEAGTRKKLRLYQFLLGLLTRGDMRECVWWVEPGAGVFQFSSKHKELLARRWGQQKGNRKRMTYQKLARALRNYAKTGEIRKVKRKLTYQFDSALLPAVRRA
# Procedure, shortened: as §1
# [9] = biological target: T6, ELK3 (Homo sapiens, UniProt P41970 1-407); conditions: protein: recombinant; tags: N-terminal GST; dsDNA, one strand shown
# T6 sequence: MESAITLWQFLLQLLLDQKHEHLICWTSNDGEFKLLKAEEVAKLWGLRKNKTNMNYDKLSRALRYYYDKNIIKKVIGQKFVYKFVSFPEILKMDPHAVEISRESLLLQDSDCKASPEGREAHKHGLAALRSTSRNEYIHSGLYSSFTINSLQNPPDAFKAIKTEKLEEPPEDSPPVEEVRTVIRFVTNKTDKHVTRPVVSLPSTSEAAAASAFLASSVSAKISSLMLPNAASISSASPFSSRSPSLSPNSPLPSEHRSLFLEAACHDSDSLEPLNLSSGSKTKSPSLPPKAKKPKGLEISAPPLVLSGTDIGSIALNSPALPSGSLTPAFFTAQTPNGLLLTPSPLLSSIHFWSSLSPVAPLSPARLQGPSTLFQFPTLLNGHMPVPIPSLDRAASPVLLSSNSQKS
# Procedure, shortened: as §1
# [10] = biological target: T7, FEV (Homo sapiens, UniProt Q99581 1-238); conditions: protein: recombinant; tags: N-terminal GST; dsDNA, one strand shown
# T7 sequence: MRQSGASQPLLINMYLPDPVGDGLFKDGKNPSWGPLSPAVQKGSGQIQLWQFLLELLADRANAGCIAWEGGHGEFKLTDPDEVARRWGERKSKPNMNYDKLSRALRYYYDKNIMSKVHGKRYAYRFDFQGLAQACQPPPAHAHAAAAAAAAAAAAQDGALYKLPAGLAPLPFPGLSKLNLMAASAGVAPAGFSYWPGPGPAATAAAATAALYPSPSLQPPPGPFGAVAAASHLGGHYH
# Procedure, shortened: as §1
# [11] = biological target: ETV5 (Homo sapiens, UniProt P41161 1-510); conditions: protein: recombinant; tags: N-terminal GST; dsDNA, one strand shown
# ETV5, sequence (P41161 whole entry): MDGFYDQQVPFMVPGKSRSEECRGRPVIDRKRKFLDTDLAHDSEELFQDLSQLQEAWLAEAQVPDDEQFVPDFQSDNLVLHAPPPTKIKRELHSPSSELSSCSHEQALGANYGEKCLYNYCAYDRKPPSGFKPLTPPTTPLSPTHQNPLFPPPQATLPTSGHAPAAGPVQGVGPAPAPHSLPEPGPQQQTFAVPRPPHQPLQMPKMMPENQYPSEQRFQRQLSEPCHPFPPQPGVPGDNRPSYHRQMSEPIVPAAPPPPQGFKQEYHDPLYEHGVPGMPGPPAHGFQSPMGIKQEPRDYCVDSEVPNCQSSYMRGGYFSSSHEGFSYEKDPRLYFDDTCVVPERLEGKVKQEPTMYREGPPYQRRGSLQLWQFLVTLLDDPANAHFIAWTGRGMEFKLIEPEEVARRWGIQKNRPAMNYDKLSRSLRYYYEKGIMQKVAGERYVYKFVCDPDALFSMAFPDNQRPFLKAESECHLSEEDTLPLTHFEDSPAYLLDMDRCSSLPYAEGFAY
# Procedure, shortened: as §1
# [12] = biological target: HSF1 (Homo sapiens, UniProt Q00613 1-529); conditions: protein: recombinant; tags: N-terminal GST; chain copies: 3; dsDNA, one strand shown
# HSF1, sequence (Q00613 whole entry): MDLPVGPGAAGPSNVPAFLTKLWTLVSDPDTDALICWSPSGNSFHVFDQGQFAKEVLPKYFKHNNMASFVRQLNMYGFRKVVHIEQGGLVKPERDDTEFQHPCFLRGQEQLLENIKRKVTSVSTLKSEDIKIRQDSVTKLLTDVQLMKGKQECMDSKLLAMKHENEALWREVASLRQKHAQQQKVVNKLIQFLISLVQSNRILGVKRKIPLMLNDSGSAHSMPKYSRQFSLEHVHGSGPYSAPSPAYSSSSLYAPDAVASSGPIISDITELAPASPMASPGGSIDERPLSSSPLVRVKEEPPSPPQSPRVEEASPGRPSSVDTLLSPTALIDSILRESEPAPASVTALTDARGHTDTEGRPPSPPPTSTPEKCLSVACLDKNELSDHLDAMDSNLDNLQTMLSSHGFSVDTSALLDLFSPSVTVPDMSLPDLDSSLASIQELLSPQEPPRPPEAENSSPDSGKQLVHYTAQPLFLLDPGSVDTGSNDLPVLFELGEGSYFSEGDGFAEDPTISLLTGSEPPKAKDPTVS
# Procedure, shortened: as §1
# [13] = biological target: T8, SPIC (Homo sapiens, UniProt Q8N5J4 1-248); conditions: protein: recombinant; tags: N-terminal GST; dsDNA, one strand shown
# T8 sequence: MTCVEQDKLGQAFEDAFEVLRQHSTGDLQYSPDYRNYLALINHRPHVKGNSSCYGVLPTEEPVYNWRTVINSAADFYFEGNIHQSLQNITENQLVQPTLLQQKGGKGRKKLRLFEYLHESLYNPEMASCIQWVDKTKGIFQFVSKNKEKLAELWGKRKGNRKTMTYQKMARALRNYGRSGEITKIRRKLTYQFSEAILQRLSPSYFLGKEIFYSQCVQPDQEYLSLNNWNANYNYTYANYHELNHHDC
# Procedure, shortened: as §1
# [14] = biological target: ELF4 (Homo sapiens, UniProt Q99607 1-663); conditions: protein: recombinant; tags: N-terminal GST; dsDNA, one strand shown
# ELF4, sequence (Q99607 whole entry): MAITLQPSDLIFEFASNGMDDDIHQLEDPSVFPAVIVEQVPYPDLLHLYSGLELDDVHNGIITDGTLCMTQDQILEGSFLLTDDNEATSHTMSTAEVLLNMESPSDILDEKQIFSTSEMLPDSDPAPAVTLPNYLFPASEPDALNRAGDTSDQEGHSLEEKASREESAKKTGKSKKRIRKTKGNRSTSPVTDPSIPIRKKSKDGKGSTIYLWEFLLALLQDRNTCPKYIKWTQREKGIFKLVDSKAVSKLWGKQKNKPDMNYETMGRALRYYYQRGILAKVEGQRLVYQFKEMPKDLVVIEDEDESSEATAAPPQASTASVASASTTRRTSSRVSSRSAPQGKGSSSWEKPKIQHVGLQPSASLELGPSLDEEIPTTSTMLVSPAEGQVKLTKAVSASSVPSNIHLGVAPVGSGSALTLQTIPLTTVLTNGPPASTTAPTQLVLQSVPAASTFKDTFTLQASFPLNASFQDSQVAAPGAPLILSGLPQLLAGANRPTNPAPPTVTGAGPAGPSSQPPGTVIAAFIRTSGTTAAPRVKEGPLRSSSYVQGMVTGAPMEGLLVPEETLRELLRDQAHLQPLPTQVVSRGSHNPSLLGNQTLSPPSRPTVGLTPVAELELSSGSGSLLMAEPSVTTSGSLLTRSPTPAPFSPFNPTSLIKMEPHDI
# Procedure, shortened: as §1
# [15] = biological target: T9, ELK4 (Homo sapiens, UniProt P28324-2 1-405); conditions: protein: recombinant; tags: N-terminal GST; dsDNA, one strand shown
# T9 sequence: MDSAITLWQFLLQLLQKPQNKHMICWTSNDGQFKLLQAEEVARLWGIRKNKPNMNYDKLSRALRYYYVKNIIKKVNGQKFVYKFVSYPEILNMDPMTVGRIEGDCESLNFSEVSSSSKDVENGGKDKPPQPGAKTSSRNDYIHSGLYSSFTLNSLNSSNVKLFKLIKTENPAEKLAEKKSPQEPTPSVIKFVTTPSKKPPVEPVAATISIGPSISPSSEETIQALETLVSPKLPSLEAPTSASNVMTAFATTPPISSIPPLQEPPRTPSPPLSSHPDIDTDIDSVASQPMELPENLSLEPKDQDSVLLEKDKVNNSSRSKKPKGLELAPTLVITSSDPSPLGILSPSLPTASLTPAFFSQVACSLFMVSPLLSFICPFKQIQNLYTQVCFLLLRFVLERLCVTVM
# Procedure, shortened: as §1
# [16] = biological target: T10, ETV2 (Homo sapiens, UniProt O00321 1-342); conditions: protein: recombinant; tags: N-terminal GST; dsDNA, one strand shown
# T10 sequence: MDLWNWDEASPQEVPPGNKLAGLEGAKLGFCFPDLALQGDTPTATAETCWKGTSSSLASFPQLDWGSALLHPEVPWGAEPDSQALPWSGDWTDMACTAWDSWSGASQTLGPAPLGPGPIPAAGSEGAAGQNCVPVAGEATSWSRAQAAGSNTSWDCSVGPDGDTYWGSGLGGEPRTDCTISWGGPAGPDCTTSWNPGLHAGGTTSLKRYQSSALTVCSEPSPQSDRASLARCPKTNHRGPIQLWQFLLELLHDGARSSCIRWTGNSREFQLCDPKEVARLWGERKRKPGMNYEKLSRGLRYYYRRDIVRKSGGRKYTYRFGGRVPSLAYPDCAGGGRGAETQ
# Procedure, shortened: as §1
# [17] = biological target: T11, ELF3 (Homo sapiens, UniProt P78545 1-371); conditions: protein: recombinant; tags: N-terminal GST; dsDNA, one strand shown
# T11 sequence: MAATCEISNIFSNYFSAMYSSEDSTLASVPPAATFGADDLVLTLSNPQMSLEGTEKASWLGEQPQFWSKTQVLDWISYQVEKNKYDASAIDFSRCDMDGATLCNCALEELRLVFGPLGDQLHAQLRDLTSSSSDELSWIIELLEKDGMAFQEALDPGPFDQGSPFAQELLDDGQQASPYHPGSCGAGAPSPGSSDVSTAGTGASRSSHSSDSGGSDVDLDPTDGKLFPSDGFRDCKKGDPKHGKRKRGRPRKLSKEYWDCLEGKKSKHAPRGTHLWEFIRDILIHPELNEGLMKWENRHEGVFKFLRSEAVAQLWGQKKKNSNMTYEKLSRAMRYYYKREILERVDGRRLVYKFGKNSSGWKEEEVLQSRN
# Procedure, shortened: as §1
# [18] = biological target: CRX (Homo sapiens, UniProt O43186 1-299); conditions: protein: recombinant; tags: N-terminal GST; dsDNA, one strand shown
# CRX, sequence (O43186 whole entry): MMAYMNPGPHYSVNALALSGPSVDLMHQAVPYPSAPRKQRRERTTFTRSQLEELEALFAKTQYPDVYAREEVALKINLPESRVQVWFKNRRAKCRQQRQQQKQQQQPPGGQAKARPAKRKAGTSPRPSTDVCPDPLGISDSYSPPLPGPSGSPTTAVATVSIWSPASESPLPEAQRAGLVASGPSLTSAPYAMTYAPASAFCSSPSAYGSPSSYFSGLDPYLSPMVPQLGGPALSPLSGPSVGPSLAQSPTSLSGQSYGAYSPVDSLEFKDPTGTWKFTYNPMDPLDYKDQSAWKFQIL
# Procedure, shortened: as §1
# [19] = biological target: ETV1 (Homo sapiens, UniProt P50549 1-477); conditions: protein: recombinant; tags: N-terminal GST; dsDNA, one strand shown
# ETV1, sequence (P50549 whole entry): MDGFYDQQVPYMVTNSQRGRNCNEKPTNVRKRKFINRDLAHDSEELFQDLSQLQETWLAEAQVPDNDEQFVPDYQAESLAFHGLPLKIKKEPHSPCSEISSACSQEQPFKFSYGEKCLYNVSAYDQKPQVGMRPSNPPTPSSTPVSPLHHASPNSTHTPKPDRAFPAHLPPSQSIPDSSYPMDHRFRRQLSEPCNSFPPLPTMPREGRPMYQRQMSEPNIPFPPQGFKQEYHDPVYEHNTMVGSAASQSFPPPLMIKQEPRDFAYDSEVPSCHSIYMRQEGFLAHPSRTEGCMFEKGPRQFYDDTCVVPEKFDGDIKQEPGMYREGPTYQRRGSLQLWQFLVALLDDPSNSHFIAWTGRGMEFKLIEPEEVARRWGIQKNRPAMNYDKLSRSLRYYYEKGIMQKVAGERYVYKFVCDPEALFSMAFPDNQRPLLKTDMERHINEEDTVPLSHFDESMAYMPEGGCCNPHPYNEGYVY
# Procedure, shortened: as §1
sequence,measurement,setting,value
GTAAAT,binding signal,[1],"1.02 fold enrichment (6-mer frequency, TF over GST control)"
same,binding signal,[2],"1.09 fold enrichment (6-mer frequency, TF over GST control)"
same,binding signal,[3],"1.21 fold enrichment (6-mer frequency, TF over GST control)"
same,binding signal,[4],"1.14 fold enrichment (6-mer frequency, TF over GST control)"
same,binding signal,[5],"1.16 fold enrichment (6-mer frequency, TF over GST control)"
same,binding signal,[6],"1.15 fold enrichment (6-mer frequency, TF over GST control)"
same,binding signal,[7],"1.22 fold enrichment (6-mer frequency, TF over GST control)"
same,binding signal,[8],"1.18 fold enrichment (6-mer frequency, TF over GST control)"
same,binding signal,[9],"1.16 fold enrichment (6-mer frequency, TF over GST control)"
same,binding signal,[10],"1.09 fold enrichment (6-mer frequency, TF over GST control)"
same,binding signal,[11],"1.13 fold enrichment (6-mer frequency, TF over GST control)"
same,binding signal,[12],"1.22 fold enrichment (6-mer frequency, TF over GST control)"
same,binding signal,[13],"1.09 fold enrichment (6-mer frequency, TF over GST control)"
same,binding signal,[14],"1.14 fold enrichment (6-mer frequency, TF over GST control)"
same,binding signal,[15],"1.14 fold enrichment (6-mer frequency, TF over GST control)"
same,binding signal,[16],"1.06 fold enrichment (6-mer frequency, TF over GST control)"
same,binding signal,[17],"1.25 fold enrichment (6-mer frequency, TF over GST control)"
same,binding signal,[18],"1.32 fold enrichment (6-mer frequency, TF over GST control)"
same,binding signal,[19],"1.07 fold enrichment (6-mer frequency, TF over GST control)"
